# Compound activity from PubChem.
# ABHD5-PLIN5 inh = ABHD5-PLIN5 interaction inhibitors, primary screen, cell lysate, split luciferase complementation, luminescence | 360,000 compounds, 0.78% hits | inhibition, % at 4 µM | AID 602281, 2012 | Split G. princeps luciferase complementation, 4 h;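 active = inhibition above the mean inhibition across every tested compound plus 3 SD, cut at about 22% in these data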;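 also: 0% = DMSO only wells and the 100% control is not disclosed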
# Target sequence (Q00G26 whole entry, looked up): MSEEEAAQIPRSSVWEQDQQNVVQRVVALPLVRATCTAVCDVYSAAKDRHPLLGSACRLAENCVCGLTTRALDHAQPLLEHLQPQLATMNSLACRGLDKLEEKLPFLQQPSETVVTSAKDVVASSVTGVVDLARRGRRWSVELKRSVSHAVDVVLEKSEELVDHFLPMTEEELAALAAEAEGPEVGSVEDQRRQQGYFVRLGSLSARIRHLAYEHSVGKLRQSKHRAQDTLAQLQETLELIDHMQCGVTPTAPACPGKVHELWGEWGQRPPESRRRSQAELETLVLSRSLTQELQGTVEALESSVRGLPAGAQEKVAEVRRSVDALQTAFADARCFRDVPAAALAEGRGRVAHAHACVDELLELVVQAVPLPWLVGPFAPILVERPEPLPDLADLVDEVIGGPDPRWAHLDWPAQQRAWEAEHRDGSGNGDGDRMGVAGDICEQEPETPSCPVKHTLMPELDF
# Target sequence (Q8WTS1 whole entry, looked up): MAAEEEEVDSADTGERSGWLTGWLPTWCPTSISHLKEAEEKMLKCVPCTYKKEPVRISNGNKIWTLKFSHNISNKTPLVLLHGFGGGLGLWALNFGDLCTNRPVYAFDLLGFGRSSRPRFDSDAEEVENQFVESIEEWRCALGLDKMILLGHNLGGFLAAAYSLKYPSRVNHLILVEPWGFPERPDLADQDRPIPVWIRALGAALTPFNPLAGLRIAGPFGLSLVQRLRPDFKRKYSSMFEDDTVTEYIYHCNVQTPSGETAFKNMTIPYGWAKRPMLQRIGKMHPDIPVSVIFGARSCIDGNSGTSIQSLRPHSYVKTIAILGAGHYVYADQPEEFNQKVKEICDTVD
# MBD2 inh = inhibitors of MBD2 binding to methylated DNA, primary screen, biochemical, TR-FRET, DNA-binding domain, human. AID 686964, 2013. Methyl-CpG-binding domain protein 2 (Homo sapiens), Q9UBB5. inhibition, % at 4.4 µM. MBD2 binding to methylated oligonucleotide. 370,000 compounds, 0.31% hits; in the data active = inhibition above about 13%
# UHRF1 MBD2 ctr = UHRF1 methylated DNA binding inhibitors, primary screen, counter-screen for MBD2 inhibitor project, biochemical, TR-FRET, human UHRF1, single concentration. 370,000 compounds, 0.75% hits. AID 687016, 2013. E3 ubiquitin-protein ligase UHRF1 (Homo sapiens), Q96T88. UHRF1 binding to methylated oligo. inhibition, % at 4.4 µM; in the data active = inhibition above about 21%;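 also: UHRF1 SRA domain binding a hemimethylated CpG hairpin DNA probe; 0% = median of test compound wells and 100% = reference inhibitor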
# PRMT1 FP inh = PRMT1 methyltransferase inhibitors, primary screen, biochemical, fluorescence polarization; recombinant PRMT1, activity-based probe fluorescence polarization; Protein arginine N-methyltransferase 1 (Homo sapiens), Q99873; inhibition, % at 2.79 µM; 370,000 compounds, 1.3% hits;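 active = inhibition above about 21% made by adding two undisclosed values, limit read from the data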
# rCAG RNA binder = binders of r(CAG) RNA repeats, primary screen, biochemical, fluorescence | r(CAG) RNA repeat, TO-PRO-1 dye displacement fluorescence | inhibition, % at 3 µM | 370,000 compounds, 1.3% hits | AID 651821, 2012;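 active = inhibition above the plate cutoff, the mean of all test compounds on that plate plus 3 SD, cut at about 35% in these data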;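 also: 0% = DMSO alone and 100% = 100 µM mitoxantrone as full dye displacement; higher means more dye released from RNA so lower well fluorescence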
# LEDGF integ inh = blockers of LEDGF/p75-dependent integrase strand transfer – biochemical, TR-FRET, high throughput, primary screen; AID 743269, 2014; inhibition, % at 3.7 µM; TR-FRET IN-LEDGF/p75 DNA integration, Eu/Cy5; 370,000 compounds, 0.64% hits; HIV-1 integrase (with human LEDGF/p75);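 active = inhibition above the screen-wide mean plus 3 SD, cut at about 13% in these data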;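 also: signal is the Cy5 over europium emission ratio at 671 and 618 nm; 0% = plate median of compound wells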
# rCAG bind conf = small molecules binding CAG repeat RNA – biochemical, fluorescence, confirmation | shares compounds with rCAG RNA binder | r(CAG) RNA repeat, TO-PRO-1 dye displacement fluorescence | inhibition, % at 3 µM | 4,300 compounds, 70% hits | AID 652065, 2013;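 active = inhibition above a per-plate cutoff, the mean inhibition of sample wells plus 3 SD, cut at about 35% in these data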;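 also: loss of TO-PRO-1 fluorescence as compound displaces dye from 1x1 AA loop RNA; 0% = DMSO only wells and 100% = 100 µM mitoxantrone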
# DNA CAG counter = displacement of TO-PRO-1 from CAG DNA duplex, counter-screen for rCAG RNA repeat binder project, biochemical, fluorescence, TO-PRO-1 dye, d(CAG) DNA oligo | shares compounds with rCAG RNA binder | d(CAG) DNA oligo TO-PRO-1 dye displacement | inhibition, % at 3 µM | 4,300 compounds, 94% hits | AID 652068, 2013;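 active = inhibition above its plate's cutoff, the mean test-well inhibition plus 3 SD, cut at about 4.8% in these data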;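 also: 0% = DNA dye mix with DMSO and 100% = 100 µM mitoxantrone; hits displace the dye from DNA and so lower well fluorescence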
# An asterisk follows results filed as active; x = no result given. Compounds with a hit are over-represented: about 4.1% of the library has one in this group of screens.
SMILES,ABHD5-PLIN5 inh,MBD2 inh,UHRF1 MBD2 ctr,PRMT1 FP inh,rCAG RNA binder,LEDGF integ inh,rCAG bind conf,DNA CAG counter
CCN(c1ccc(C)cc1C)S(=O)(=O)c1nnc(NC(=O)c2ccco2)s1,14,2,-2,0,59*,-1,45*,14*
CC(C)(C)S(=O)N1Cc2cc(C(=O)O)nc(-c3cccc(-c4cc5ccccc5o4)c3)c2[C@H]1CCO (some centres not stated),2,3,6,10,39*,2,35*,13*
COC[C@H]1CCCN1c1ccc2c(c1)O[C@@H]1CCN(C1)S2(=O)=O,x,0,5,6,3,-3,x,x
CC(C)(C)C1CCc2c(sc(NC(=O)C3CC=CCC3C(=O)O)c2C#N)C1 (configuration not stated),-10,1,2,-2,80*,4,72*,36*
CC(=O)c1sc(-c2ccccc2)cc1NS(=O)(=O)c1ccccc1,4,2,-1,0,83*,-5,11,2
COC(=O)c1ccc(Oc2ccc(S(=O)(=O)N3CCCCC3)cc2N)cc1,-6,3,1,4,-4,-1,x,x
COc1ccc(-n2c(O)c(/C=N/NS(=O)(=O)c3ccc(C)cc3)c3ccccc3c2=O)cc1OC,-3,-1,-3,-5,66*,0,59*,24*
Cc1ccc(S(=O)(=O)Oc2cccc(/C=N/Nc3ccc(C(=O)O)cc3)c2)cc1,-6,0,1,3,74*,0,58*,17*
COc1ccc(-c2c/c(=N\c3nc(-c4ccccc4)c(C)s3)c3ccccc3o2)cc1O,3,0,-2,-3,39*,-1,34,15*
COc1cc(NC(=O)c2ccccc2)c(C)cc1NC(=O)CSc1nnc(-c2cnccn2)n1-c1ccc(C)cc1,x,7,1,-2,11,0,x,x
Cc1c(NC(=O)c2ccccc2NS(=O)(=O)c2ccc(Br)cc2)c(=O)n(-c2ccccc2)n1C,2,-4,1,0,42*,-3,47*,14*
CCCC[C@H]1C2CC(OC(=O)Nc3ccc(F)cc3)C(C2)[C@H]2CCCCN21 (some centres not stated),x,0,2,-2,6,-3,x,x
C[C@@H]1C(=O)N2N=Cc3cc4ccccc4cc3[C@H]2N2N=Cc3cc4ccccc4cc3[C@@H]12,x,4,6,-2,8,0,x,x
COc1ccc(-c2nc3c(c(SCC(=O)Nc4cccc(O)c4)n2)Cc2c(CO)cnc(C)c2O3)cc1,33*,1,-1,4,58*,14*,25,16*
O=C(N/N=C/c1ccccc1)C(=O)N/N=C/c1ccccc1,1,-3,-1,-2,1,2,x,x
O=C(O)c1ccc(N/N=C/c2ccc(-c3ccccc3)cc2)cc1,15,-5,-1,4,62*,-2,72*,25*
CCN1C(=O)S/C(=C/c2cn(C)c3ccccc23)C1=O,3,5,2,3,3,-4,x,x
N#Cc1c(SCC(=O)Nc2cccc(C(F)(F)F)c2)sc2c(O)cc(=O)[nH]c12,2,3,7,21*,52*,-3,35*,15*
COc1ccc(Nc2nc3ccccc3nc2NS(=O)(=O)c2ccc(NC(C)=O)cc2)cc1,9,2,1,0,80*,-3,60*,21*
CCOc1cc(/C=N/N=C2/NC(=O)C(CC(=O)O)S2)ccc1OCc1ccc(Cl)cc1 (configuration not stated),-5,3,-3,-1,60*,0,40*,10*
CCOc1cc(/C=C2\N=C(SCC)SC2=O)cc([N+](=O)[O-])c1OC(C)=O,-2,-1,0,7,28,2,x,x
COC(=O)[C@]12C[C@H](CC(=O)NCc3cccc4ccccc34)C(=O)N(Cc3ccccc3)C1=C[C@H](COCc1ccccc1)O[C@@H]2C,x,0,-2,2,14,2,x,x
Cc1cccc(N2CCN(C(=O)c3ccc4c(c3)NC(=O)C(CSCc3cccc(F)c3)N4)CC2C)c1 (configuration not stated),-12,-7,-4,13,19,3,x,x
COc1cc(/C=C(\C#N)C(=O)NCc2ccccc2)ccc1OCc1ccc(C(=O)O)cc1,6,0,-2,4,43*,-1,30,5.9*
Clc1ccc(-c2nc3ccc(Br)cn3c2Cc2cccc(Cl)c2)cc1,1,-6,-4,1,38*,0,32,9.2*
SMILES,ABHD5-PLIN5 inh,MBD2 inh,UHRF1 MBD2 ctr,PRMT1 FP inh,rCAG RNA binder,LEDGF integ inh,rCAG bind conf,DNA CAG counter
CCc1nnc(NS(=O)(=O)c2ccc(N/C=C(\C=O)c3nc4cc(Cl)ccc4o3)cc2)s1,0,0,-3,2,42*,6,76*,40*
Nc1nonc1-c1nc2ccccc2n1CC(=O)N/N=C/c1ccc(-c2cccc(C(=O)O)c2)o1,1,0,6,9,61*,6,46*,14*
CC1(C)CC(=O)N(CC(=O)N2CCN(c3cccc(C(F)(F)F)c3)CC2)c2ccccc2S1(=O)=O,x,1,0,3,3,1,x,x
O=C(CSc1nc2ccccc2n1Cc1ccc(Cl)cc1)N/N=C/c1ccccc1C(=O)O,-2,2,1,3,53*,-4,56*,18*
COc1ccc([C@@H]2CC=C(C(=O)O)[C@H](c3ccc(C)cc3)N2S(=O)(=O)c2ccccc2C)cc1,-6,2,20,-1,66*,0,63*,26*
CCN(CC)S(=O)(=O)c1ccc(C(=O)NCc2n[nH]c(=S)n2-c2ccccc2OC)cc1,-2,-1,-1,0,4,0,x,x
Cc1[nH]c2ccccc2c1N=Nc1ccccc1C(=O)O,-2,-2,-2,9,53*,1,19,5.7*
Cc1ccc(NC(=O)CCCCCC2NC(=O)NC2C)cc1 (configuration not stated),0,x,x,x,x,x,x,x
Cc1ccc(F)c(S(=O)(=O)NC(=O)C2(C)CCN2C(=O)Cc2ccc(-c3ccccc3)cc2)c1 (configuration not stated),-2,-4,-2,-1,60*,-2,55*,18*
C=CCN1C(=O)[C@@H](CC(=O)NCc2cccs2)[C@]2(C(=O)OC)CCCCC=C12,x,3,3,2,6,1,x,x
O=C1NC(=Nc2cccc(O)c2)S/C1=C\c1cccc([N+](=O)[O-])c1,4,-1,-4,-8,47*,3,33,11*
